The target of assay [1] is Lysosomal acid glucosylceramidase (Homo sapiens) (UniProt P04062). The experiment in a line: Glucocerebrosidase-p2 (AID 348; in the data active = potency below about 10 µM; note: potency is the fitted concentration of half-maximal effect). The following applies: purified GBA, blue fluorogenic substrate, 40 min. The method in brief: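 Compounds titrated from 0.6 nM upwards against 0.2 nM enzyme in pH 5.9 citric acid/KH2PO4, taurocholate, tween-20; blue fluorogenic substrate 80 uM, 40 min room temperature, stopped and read Ex 365/Em 440 for AC50.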
Lysosomal acid glucosylceramidase (Homo sapiens), sequence (P04062 whole entry, looked up): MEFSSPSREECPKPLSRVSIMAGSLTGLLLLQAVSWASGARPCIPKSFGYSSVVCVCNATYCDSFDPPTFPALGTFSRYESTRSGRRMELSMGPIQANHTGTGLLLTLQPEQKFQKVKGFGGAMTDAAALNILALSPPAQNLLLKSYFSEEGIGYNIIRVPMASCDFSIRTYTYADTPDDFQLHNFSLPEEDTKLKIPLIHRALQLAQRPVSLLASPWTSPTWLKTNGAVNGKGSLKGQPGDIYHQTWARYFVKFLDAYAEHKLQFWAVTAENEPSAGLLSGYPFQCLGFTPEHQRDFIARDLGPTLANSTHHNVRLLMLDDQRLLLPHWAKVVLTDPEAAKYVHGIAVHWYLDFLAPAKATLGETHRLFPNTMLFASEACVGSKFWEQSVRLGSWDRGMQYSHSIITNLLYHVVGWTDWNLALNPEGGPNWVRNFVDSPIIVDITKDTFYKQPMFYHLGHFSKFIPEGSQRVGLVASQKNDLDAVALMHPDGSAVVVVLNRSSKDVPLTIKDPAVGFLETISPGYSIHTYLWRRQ

Assay [2] can be described thus: AP1 Signaling Pathway (AID 357; active = well fitted curve in either direction with a large enough effect, not every such curve was filed as active;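 note: ME-180 reporter cells stimulated with EGF at its EC50 level; % is set by controls: 0 for no effect and ±100 for the full control effect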). To be noted: ME-180 AP-1-bla reporter, EGF-induced, beta-lactamase ratio, 5 h; at 7.69 µM (top of the series) unless noted. The gist of the method: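 Beta-lactamase reporter under AP-1 response element, ME-180 background. Stimulus: EC50 EGF. Compound exposure 5 h, 37 °C. Detection: CCF4, 2.5 h RT, 460/530 nm. Values: AC50 from titration.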

The target in assay [3] is Cytochrome P450 1A2 (Homo sapiens) (UniProt P05177). The experiment in a line: p450-cyp1a2 (AID 410; calls by dose curve; note: potency is the fitted concentration of half-maximal effect). To be noted: recombinant CYP1A2, luciferin-ME demethylation, luminescence; series mostly up to 57 µM. The gist of the method:
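Inhibition was calculated relative to 57 uM furafylline (full inhibition). The reaction used human CYP1A2 at 20nM with Luciferin-ME at its Km, 100uM, driven by an NADPH-regenerating system for 60 min at room temperature.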

Assay [4] can be described thus: NFAT Signaling Pathway (AID 444; active = well fitted curve in either direction with a large enough effect, not every such curve was filed as active;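 note: carbachol stimulus at about its EC50 of 1 µM final; % is set by controls: 0 for no effect and ±100 for the full control effect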). The following applies: Jurkat NFAT-bla M1, carbachol, beta-lactamase ratio, 5 h; at 7.69 µM (top of the series) unless noted. The method in brief: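 Read-out: CCF4 FRET ratio (460 nm/530 nm) after 1 h RT dye loading, used for %activity and AC50 from titration series. Cells: Jurkat NFAT-β-lactamase/M1 line, treated with compound plus 1 uM carbachol for 5 h, 37 °C.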

Assay [5] can be described thus: Stat Signaling Pathway (AID 446; active = well fitted curve in either direction with a large enough effect, not every such curve was filed as active;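 note: ME-180 cervical cancer cells given 40 pM IL-6 alongside compound; SIE-controlled beta-lactamase reporter measured as 460/530 nm FRET emission ratio; % is set by controls: 0 for no effect and ±100 for the full control effect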). To be noted: ME-180 SIE beta-lactamase reporter, IL-6 stimulated, 5 h; at 7.69 µM (top of the series) unless noted. The gist of the method:
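Screening format detects activators and inhibitors alike: ME-180 SIE-bla cells stimulated at 40 pM IL-6 for 5 hrs with compound, then dual-emission beta-lactamase read at 405 nm excitation.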

Assay [6] addresses Glucocorticoid receptor (Homo sapiens) (UniProt P04150). The experiment in a line: GR-GFP Redistribution (AID 450;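 active = compounds whose dose series gives a full or clear partial fitted curve of increased nuclear translocation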; note: potency is the fitted concentration of half-maximal effect). To be noted: U2OS GR-GFP nuclear translocation, laser cytometry, 2 h.
Assay [7] shares this target. The experiment in a line: GR-EFC Redistribution (AID 451; calls by dose curve; note: potency is the fitted concentration of half-maximal effect). To be noted: CHO-K1 GR-EFC translocation, beta-gal luminescence, 2 h. The gist of the method:
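Translocation of GR-ED fusion to nuclear EA restores b-gal, read by luminescence after 1 h room-temperature detection. Engineered CHO-K1 biosensor cells, 1,000/well, exposed 2 h at 37 C to titrations up to 46 uM final.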

The target of assay [8] is 3',5'-cyclic-AMP phosphodiesterase 4B (Homo sapiens) (UniProt Q07343). The experiment in a line: qHTS Assay for Inhibitors of PDE-IV (AID 607; active = well fitted activation curve with a large enough effect in the main read-out, with a control signal flat, not every such curve was filed as active; note: % of control where 0% means no effect). To be noted: HEK293 ACTOne CNG channel cells, membrane potential fluorescence; series mostly up to 22.9 µM. The gist of the method:
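The readout is membrane depolarisation from a cAMP-sensing CNG channel, detected with a potential dye at ex 535/em 590. Cells were HEK293-derived (endogenous PDE-IV) at 1000 cells/well, titrated up to 22.9 uM final.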
(In qHTS, concentration-response curves come from the screen itself.)

For assay [9], the target named is Cytochrome P450 3A4 (Homo sapiens) (UniProt P08684). The experiment in a line: qHTS Assay for Inhibitors and Substrates of Cytochrome P450 3A4 (AID 884). Note: potency is the fitted concentration of half-maximal effect; nearly all actives have a fitted effect of over 50% in size. The following applies: recombinant CYP3A4, Luciferin-PPXE luminescence; series mostly up to 57.1 µM. The method in brief: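 20 nM human CYP3A4 with 25 uM Luciferin-PPXE (at KM) in 200 mM KPO4, preincubated 10 min with compound; NADPH regeneration started a 60 min RT reaction. Luciferin detected by luminescence, normalized to 57 uM ketoconazole as full inhibition.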
Cytochrome P450 3A4 (Homo sapiens), sequence (P08684 whole entry, looked up): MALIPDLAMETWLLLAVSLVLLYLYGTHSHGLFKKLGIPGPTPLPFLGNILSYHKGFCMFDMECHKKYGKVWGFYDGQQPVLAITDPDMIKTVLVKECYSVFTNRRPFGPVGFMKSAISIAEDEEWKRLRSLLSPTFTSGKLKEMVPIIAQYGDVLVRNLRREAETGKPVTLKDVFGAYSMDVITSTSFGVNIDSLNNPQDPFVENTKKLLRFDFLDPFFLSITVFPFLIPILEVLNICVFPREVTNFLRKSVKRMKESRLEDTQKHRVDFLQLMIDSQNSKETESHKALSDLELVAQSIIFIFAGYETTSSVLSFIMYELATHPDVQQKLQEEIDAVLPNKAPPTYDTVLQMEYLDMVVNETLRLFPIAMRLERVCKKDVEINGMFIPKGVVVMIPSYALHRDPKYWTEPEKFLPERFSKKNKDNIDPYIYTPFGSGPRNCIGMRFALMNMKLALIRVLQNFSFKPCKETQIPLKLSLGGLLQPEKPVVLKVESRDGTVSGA

The target is the same in assay [10]. The experiment in a line: qHTS Assay for Activators of Cytochrome P450 3A4 (AID 885). Note: nearly all actives have a fitted effect of over 65% in size. To be noted: recombinant CYP3A4, Luciferin-PPXE luminescence, 60 min; series mostly up to 57.1 µM. The gist of the method: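 Steps: enzyme/substrate mix dispensed; compound added, 10 min RT; NADPH regeneration solution added, 60 min RT; luciferin detection buffer stops reaction; 20 min later luminescence measured.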

Assay [11] deals with Cytochrome P450 2D6 (Homo sapiens) (UniProt P10635). The experiment in a line: qHTS Assay for Inhibitors and Substrates of Cytochrome P450 2D6 (AID 891). Note: potency is the fitted concentration of half-maximal effect; nearly all actives have a fitted effect of over 60% in size. To be noted: recombinant CYP2D6, luciferin-ME EGE luminescence; series mostly up to 57.1 µM. The method in brief:
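Human CYP2D6 (5 nM) with 30 uM Luciferin-ME EGE (at Km) in 100 mM KPO4, compound preincubated 10 min, then NADPH regeneration system for 60 min at room temperature. Luciferin read by luminescence; normalized to 1.43 uM quinidine.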

The target of assay [12] is Cytochrome P450 2C19 (Homo sapiens) (UniProt P33261). The experiment in a line: qHTS Assay for Inhibitors and Substrates of Cytochrome P450 2C19 (AID 899). Note: potency is the fitted concentration of half-maximal effect; nearly all actives have a fitted effect of over 60% in size. The following applies: recombinant CYP2C19, luciferin-H EGE luminescence; series mostly up to 57.1 µM. The gist of the method:
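Reactions contain 5nM enzyme, 10uM Luciferin-H EGE (KM) and 50mM KPO4; compound preincubates 10 min at 37C, NADPH regeneration starts turnover for 60 min. Luminescence after detection reagent gives activity.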

The nature of assay [13]: qHTS Assay for Identification of Small Molecule Agonists for Hypoxia Response Element Signaling Pathway (AID 914; active = well fitted activation curve with a large enough effect in the signal ratio, with a control signal flat, not every such curve was filed as active; the % refers to the signal ratio; note: % of control where 0% means no effect). To be noted: ME-180 (cervical carcinoma) HRE-bla reporter, beta-lactamase ratio, CoCl2, 17 h; activation: stronger effect = higher value. The gist of the method: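 HRE-bla ME-180 cells with beta-lactamase reporter under hypoxia response element, compounds with EC50 CoCl2 for 17 hours at 37 C. CCF4 substrate, 460nm/530nm emission ratio gave %Activity; AC50 from titration series.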

The target of assay [14] is Dual specificity protein kinase CLK4 (Homo sapiens) (UniProt Q9HAZ1). The experiment in a line: qHTS Assay for Inhibitors of CDC-like Kinase 4 (Kinase-Glo Assay) (AID 1770). Note: nearly all actives have a fitted effect of over 65% in size. Note: potency is the fitted concentration of half-maximal effect. To be noted: recombinant Clk4, Kinase-Glo ATP depletion luminescence; series mostly up to 66.7 µM. The gist of the method:
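Inhibition was judged from remaining ATP, measured by Ultra-Glo luciferase bioluminescence after Clk4 (25 nM) had acted on RS peptide at 1 uM ATP for 4.5 hours, room temperature.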

Assay [15] shares this target. The experiment in a line: qHTS Assay for Inhibitors of CDC-like Kinase 4 (ADP-Glo Assay) (AID 1771). Note: nearly all actives have a fitted effect of over 70% in size. Note: potency is the fitted concentration of half-maximal effect. The following applies: recombinant CLK4, ADP-Glo luminescence; series mostly up to 80 µM. The gist of the method: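 Kinase reaction: Clk4 at 25 nM, RS repeat peptide substrate at 100 uM, ATP at 1 uM, 1 hr, room temperature. Product ADP detected as luciferase signal via ADP-Glo.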

The target of assay [16] is Ubiquitin carboxyl-terminal hydrolase 1 (Homo sapiens) (UniProt O94782). The experiment in a line: Inhibitors of USP1/UAF1: Pilot qHTS (AID 504865). Note: nearly all actives have a fitted effect of over 35% in size. Note: potency is the fitted concentration of half-maximal effect. The following applies: purified USP1/UAF1, Ub-rhodamine cleavage fluorescence; series mostly up to 54.9 µM. The method in brief:
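Kinetic fluorescence assay: 1nM USP1/UAF1, 15 min compound preincubation, then 150nM Ub-Rho; 480/540 nm.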

A short description of assay [17]: Primary qHTS for small molecule stabilizers of the endoplasmic reticulum resident proteome: Secreted ER Calcium Modulated Protein (SERCaMP) assay (AID 1508630). Note: % is set by controls: 0 for no effect and ±100 for the full control effect. The following applies: SH-SY5Y GLuc-SERCaMP (Gaussia luciferase released on ER calcium loss) secretion, thapsigargin, luminescence; series mostly up to 38.4 µM. The method in brief: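 GLuc-SERCaMP-expressing SH-SY5Y cells, pretreated 16 h with compound, are challenged with thapsigargin to empty ER calcium stores; after 4 h, coelenterazine is added directly to the medium and luminescence is imaged.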

In assay [18] the target is Mitogen-activated protein kinase 10 (Mus musculus) (UniProt Q61831). The experiment in a line: JNK3 AlphaScreen Assay (AID 530; active = well fitted curve in either direction with a large enough effect, not every such curve was filed as active). The following applies: JNK3 lysate, c-Jun phosphorylation; series mostly up to 57.1 µM. The method in brief:
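Room-temperature AlphaScreen kinase assay; pre-activated HepG2 lysate as JNK3 source, biotin-GST-cJun(1-79) substrate, 10 uM ATP, compound 15 min preincubation.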

A number with no mark means an inactive call. Records with an inconclusive call do not appear. The source made the active and inactive calls. Unless noted, calls come from the whole dose curve; as a rule, active = well fitted curve in the direction sought with a large enough effect; inconclusive = small, poorly fitted or top-dose-only effect, or another doubt; inactive = no such curve, though single readings can be large; an effect the other way counts as inactive or inconclusive.

Cytochrome P450 1A2 (Homo sapiens), sequence (P05177 whole entry, looked up): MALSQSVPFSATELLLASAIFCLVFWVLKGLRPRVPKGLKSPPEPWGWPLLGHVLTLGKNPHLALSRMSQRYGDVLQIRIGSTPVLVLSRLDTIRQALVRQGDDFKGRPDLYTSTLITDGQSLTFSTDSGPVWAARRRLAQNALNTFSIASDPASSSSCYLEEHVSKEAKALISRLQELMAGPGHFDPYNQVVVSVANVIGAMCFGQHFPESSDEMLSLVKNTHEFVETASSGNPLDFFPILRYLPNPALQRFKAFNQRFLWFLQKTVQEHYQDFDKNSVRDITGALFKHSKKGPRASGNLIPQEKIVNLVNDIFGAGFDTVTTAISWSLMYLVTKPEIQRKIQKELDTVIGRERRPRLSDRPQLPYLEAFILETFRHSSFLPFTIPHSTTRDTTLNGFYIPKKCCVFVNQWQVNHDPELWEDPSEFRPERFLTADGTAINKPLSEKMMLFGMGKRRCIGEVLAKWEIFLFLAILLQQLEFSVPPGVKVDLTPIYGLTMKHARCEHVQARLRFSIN
Ubiquitin carboxyl-terminal hydrolase 1 (Homo sapiens), sequence (O94782 whole entry, looked up): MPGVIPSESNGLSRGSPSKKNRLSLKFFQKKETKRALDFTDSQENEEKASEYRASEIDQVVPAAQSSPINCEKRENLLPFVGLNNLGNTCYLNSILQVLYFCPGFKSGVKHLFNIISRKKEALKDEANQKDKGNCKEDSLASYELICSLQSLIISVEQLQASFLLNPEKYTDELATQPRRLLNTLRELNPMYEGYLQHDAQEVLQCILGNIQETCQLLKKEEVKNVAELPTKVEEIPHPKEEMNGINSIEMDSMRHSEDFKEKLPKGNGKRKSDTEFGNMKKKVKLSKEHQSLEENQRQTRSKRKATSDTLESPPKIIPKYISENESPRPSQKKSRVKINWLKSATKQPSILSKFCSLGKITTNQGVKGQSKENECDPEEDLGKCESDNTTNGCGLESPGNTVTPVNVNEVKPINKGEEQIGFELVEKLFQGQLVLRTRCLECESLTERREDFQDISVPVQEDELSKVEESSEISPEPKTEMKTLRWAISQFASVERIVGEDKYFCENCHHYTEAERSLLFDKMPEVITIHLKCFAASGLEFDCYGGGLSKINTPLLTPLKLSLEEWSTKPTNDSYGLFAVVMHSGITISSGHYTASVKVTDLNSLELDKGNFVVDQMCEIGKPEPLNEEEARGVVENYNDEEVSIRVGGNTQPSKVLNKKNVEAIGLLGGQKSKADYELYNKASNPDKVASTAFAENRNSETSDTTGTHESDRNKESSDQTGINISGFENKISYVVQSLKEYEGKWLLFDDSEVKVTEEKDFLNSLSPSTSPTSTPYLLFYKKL
3',5'-cyclic-AMP phosphodiesterase 4B (Homo sapiens), sequence (Q07343 whole entry, looked up): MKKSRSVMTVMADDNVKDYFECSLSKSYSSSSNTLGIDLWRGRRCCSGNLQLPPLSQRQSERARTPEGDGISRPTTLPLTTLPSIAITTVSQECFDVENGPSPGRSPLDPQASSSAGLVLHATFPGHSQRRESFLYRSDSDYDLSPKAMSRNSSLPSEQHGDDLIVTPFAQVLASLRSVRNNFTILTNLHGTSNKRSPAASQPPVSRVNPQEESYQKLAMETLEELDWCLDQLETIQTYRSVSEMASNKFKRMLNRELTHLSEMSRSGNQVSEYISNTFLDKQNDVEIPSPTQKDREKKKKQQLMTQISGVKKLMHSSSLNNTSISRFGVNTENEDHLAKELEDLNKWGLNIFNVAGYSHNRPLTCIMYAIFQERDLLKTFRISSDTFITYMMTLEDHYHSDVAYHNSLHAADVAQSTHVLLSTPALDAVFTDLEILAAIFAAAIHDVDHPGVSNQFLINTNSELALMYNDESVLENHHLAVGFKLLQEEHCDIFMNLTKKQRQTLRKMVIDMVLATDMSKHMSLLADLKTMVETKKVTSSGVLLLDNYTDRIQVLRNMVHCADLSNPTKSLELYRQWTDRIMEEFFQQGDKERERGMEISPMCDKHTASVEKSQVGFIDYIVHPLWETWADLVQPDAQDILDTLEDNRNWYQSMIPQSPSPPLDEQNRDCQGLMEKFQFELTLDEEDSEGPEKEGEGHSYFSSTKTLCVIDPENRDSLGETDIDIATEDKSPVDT
Dual specificity protein kinase CLK4 (Homo sapiens), sequence (Q9HAZ1 whole entry, looked up): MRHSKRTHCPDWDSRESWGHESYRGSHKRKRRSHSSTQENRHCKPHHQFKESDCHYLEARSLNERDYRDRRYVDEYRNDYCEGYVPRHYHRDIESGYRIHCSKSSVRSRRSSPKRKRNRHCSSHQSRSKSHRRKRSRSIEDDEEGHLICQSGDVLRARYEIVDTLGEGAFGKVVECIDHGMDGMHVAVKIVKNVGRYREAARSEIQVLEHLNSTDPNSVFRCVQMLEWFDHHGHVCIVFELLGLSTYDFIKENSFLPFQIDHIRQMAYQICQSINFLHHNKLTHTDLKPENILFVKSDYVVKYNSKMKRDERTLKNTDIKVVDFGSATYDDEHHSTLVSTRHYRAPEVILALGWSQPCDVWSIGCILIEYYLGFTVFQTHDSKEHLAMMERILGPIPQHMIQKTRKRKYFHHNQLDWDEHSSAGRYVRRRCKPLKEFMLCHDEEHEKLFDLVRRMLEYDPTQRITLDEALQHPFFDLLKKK
Glucocorticoid receptor (Homo sapiens), sequence (P04150 whole entry, looked up): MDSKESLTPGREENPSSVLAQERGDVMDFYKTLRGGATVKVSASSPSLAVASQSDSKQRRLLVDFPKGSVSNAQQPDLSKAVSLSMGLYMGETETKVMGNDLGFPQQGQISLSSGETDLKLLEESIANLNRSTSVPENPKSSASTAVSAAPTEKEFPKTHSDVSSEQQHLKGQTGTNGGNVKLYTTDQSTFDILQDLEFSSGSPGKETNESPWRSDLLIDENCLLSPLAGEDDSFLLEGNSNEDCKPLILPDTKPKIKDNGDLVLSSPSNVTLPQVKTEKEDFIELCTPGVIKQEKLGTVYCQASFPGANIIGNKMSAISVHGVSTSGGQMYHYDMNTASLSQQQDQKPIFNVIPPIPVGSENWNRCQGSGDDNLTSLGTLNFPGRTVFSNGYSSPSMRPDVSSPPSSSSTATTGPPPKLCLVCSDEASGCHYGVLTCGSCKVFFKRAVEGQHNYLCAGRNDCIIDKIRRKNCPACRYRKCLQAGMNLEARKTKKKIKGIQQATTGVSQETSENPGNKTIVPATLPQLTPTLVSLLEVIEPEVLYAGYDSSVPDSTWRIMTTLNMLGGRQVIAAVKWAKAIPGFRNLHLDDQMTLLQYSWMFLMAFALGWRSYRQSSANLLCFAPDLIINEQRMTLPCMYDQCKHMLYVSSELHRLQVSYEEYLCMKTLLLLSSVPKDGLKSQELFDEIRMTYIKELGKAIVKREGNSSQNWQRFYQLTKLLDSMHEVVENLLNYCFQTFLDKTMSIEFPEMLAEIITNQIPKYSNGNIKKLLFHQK
Cytochrome P450 2C19 (Homo sapiens), sequence (P33261 whole entry, looked up): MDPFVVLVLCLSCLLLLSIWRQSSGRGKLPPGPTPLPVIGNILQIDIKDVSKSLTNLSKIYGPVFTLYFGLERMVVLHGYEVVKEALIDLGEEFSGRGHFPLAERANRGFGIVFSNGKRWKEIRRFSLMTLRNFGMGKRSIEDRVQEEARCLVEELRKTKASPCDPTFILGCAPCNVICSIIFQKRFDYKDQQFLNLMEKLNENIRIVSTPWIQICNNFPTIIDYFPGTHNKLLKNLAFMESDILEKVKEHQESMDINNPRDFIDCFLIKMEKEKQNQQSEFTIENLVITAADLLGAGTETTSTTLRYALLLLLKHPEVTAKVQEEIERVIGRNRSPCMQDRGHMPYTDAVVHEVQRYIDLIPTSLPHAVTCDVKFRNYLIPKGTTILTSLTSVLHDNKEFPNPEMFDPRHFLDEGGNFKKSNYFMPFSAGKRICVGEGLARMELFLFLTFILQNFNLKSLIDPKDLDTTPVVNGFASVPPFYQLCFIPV

On to `COc1ccc2[nH]cc(CCNc3cc(-c4ccccc4C)ncn3)c2c1`, for which the Potency in assay [1] was greater than 11.4 µM; in assay [3], 1 µM (active); in assay [6] it was greater than 46 µM; in assay [7] it was greater than 46 µM; in assay [9], 5.01 µM (active); in [11] it was 7.94 µM (active). Further, the Potency in [12] was 7.94 µM (active); in [14], 25.1 µM (active); in [15], 15.8 µM (active). The figures for the activity change, negative = inhibition in [2] and in assay [4] were -2.94% and -8.49%, respectively. Also, the activity, negative = inhibition in assay [5] was -6.58%. The Potency result in assay [8], in assay [10] and in assay [16] was “inactive” throughout. Further, the activation in assay [13] is -7.71%. Moreover, the outcome in [17] was inactive.
With `FC(F)(F)c1ccccc1-c1ccc2ncnc(NC3CC3)c2c1`, the Potency in [1] was greater than 11.4 µM; in assay [3], 0.316 µM (active); in [6], greater than 46 µM; in assay [7], greater than 46 µM; in [9] it was 1.58 µM (active); in assay [12], 2 µM (active). Also, the Potency in assay [14] and in assay [15] was 25.1 µM (active) in each case. Further, the activity change, negative = inhibition in assay [2] was 10%. In assay [5], the activity, negative = inhibition was -18.8%. Moreover, the Potency entry in assay [18], in [10] and in assay [16] was “inactive” throughout. For the same compound, the result in assay [17] was inactive.
Regarding `COc1cccc(Nc2ncc3nc(-c4cccs4)c(=O)n(Cc4cccs4)c3n2)c1`, the Potency was greater than 11.4 µM in assay [1]; 2 µM (active) in [3]; greater than 9.22 µM in assay [6]; greater than 46 µM in [7]; 20 µM (active) in [16]. In addition, in assay [2], the activity change, negative = inhibition was -19.6%. Besides, in assay [5], the activity, negative = inhibition was -4.04%. The Potency entry in assay [18], in assay [8], in [14] and in assay [15] was “inactive” throughout. Moreover, the outcome in [17] was inactive.
For the compound `FC(F)(F)c1ccccc1-c1nc(-n2ccnc2)c2ccccc2n1`, the Potency in [1] was greater than 11.4 µM; in [6], greater than 46 µM; in [7], greater than 46 µM; in assay [14] it was 15.8 µM (active); in assay [15], 17.8 µM (active). Further, the activity change, negative = inhibition in [2] is 9.46%; in [4], 3.74%. In addition, in assay [5], the activity, negative = inhibition was -3.35%. The Potency result in [18], in assay [8] and in assay [16] was “inactive” each time. Also, the activation in assay [13] is 2.67%. Besides, the outcome in [17] was inactive.
For `COc1ccc2[nH]cc(CCNc3ccnc(-c4cccnc4)n3)c2c1`, the Potency in [1] is greater than 11.4 µM; in assay [3] it was 0.251 µM (active); in assay [6], greater than 46 µM; in assay [7] it was greater than 46 µM; in assay [9] it was 1.26 µM (active); in assay [11] it was 1.26 µM (active). Besides, the Potency was 12.6 µM (active) in assay [14] and 14.1 µM (active) in assay [15]. Also, the activity change, negative = inhibition in assay [4] was 11.3%. In addition, the activity, negative = inhibition in assay [5] was -3.13%. In addition, the Potency entry in assay [18], in assay [8], in assay [10] and in assay [16] was “inactive” throughout. Further, the outcome in [17] was inactive.

The values are drawn from PubChem BioAssay (NCATS).
